Experimental data from ChEMBL document CHEMBL4513216, “Probing the Open Global Health Chemical Diversity Library for Multistage-Active Starting Points for Next-Generation Antimalarials” (ACS Infect Dis, 2020).
About 8,600 (12%) of roughly 69,000 compounds showed an effect of 50% or more. This excerpt belongs to a sample that is enriched for strong results.

What follows are compounds tested on Plasmodium berghei (assay: Screen against P. berghei liver stage (PbLuc), transformed with Luciferase, at 10uM). Conditions: tested at 10 uM.
Assay type: functional, HepG2

Row | Compound | INHIBITION
1 | O=C(c1ccnc(-n2cnnc2)c1)N1CCCC2(CCNC2)C1 (centres undefined) | 56.5%
2 | O=C1CCC(c2ccc(Cl)cc2)=NN1CN1CCCCCC1 | -52.7%
3 | CCNc1ncc(CN2C[C@@H]3CC[C@H]2CN(C(=O)C2CCC2)C3)cn1 | 60.4%
4 | CN(Cc1cccc(-n2cccn2)c1)C(=O)c1cccc(N(C)C)c1 | 22.1%
5 | O=S(=O)(C1CC1)N1CCC2(COCc3cnc(N4CCOCC4)nc32)C1 (centres undefined) | -8.69%
6 | Cc1ccc(CN(Cc2cccnc2)C2CC(C)(C)NC(C)(C)C2)s1 | 42.1%
7 | COc1ccc(OC)c(C(O)CN2CCC(N3CCC(C)CC3)CC2)c1 (centres undefined) | 12.3%
8 | Cc1nc(N2CCOCC2)sc1C(=O)NCC(C)(C)N1CCCCC1 | -4.87%
9 | CC(C)Oc1ccc(CN2CCCC(N3CCOCC3)C2)cc1CO (centres undefined) | 82.9%
10 | CCC(NCCn1cccn1)C(=O)Nc1cc(C)on1 (centres undefined) | 36.5%
11 | c1ccc(OCc2n[nH]c3c2CN(CC2CC2)C3)nc1 | -23.3%
12 | Cc1noc(C)c1CNCC1CNc2ccnn2C1 (centres undefined) | 39.3%
13 | COCC1CC2(CCN(C(=O)c3cncc(C)c3)CC2)CO1 (centres undefined) | -26.1%
14 | CC(=O)NC1CCCN(Cc2ccn(C)c(=O)c2)C1 (centres undefined) | -4.4825%
15 | COc1cc(NCC(c2ccccn2)N(C)C)ncn1 (centres undefined) | 53.6%
16 | CCc1ccc(CN2CCC3(CC2)CN(c2cnn(C)c2)C(=O)CO3)o1 | 34.4%
17 | O=C(Nc1ccc(N2CCCC2)nc1)N1CCc2sccc2C1 | -11.5%
18 | Cc1cc(C(N)=O)ccc1NC(=O)c1nc(N2CCCCC2)ncc1Cl | 49.3%
19 | CC1CN(C(=O)c2cccc(OCc3cscn3)c2)CCO1 (centres undefined) | 39.75%
20 | Cc1noc(C)c1CCC(=O)N1CCOCC1CC(=O)N1CCCC1 (centres undefined) | -14.1%
21 | CC(=O)c1ccc(-n2c(C)cn(CCS(C)(=O)=O)c2=O)cc1 | 55.6%
22 | CC(C)n1nc2c(cc1=O)CN(c1ncnc3ccsc13)CC2 | 86.8%
23 | CCN(CC)C1COc2c(cc(Br)c(C)c2Br)C1=O (centres undefined) | 5.56%

Row | Compound | INHIBITION
24 | Cc1ccccc1C1CCN(CCn2cc(-c3nccn3C)nn2)C1 (centres undefined) | 28%
25 | CNC(=O)Cc1ccc(NC(=O)NC2(c3cccc(F)c3)CC2)cc1 | 9%
26 | CC(C(=O)N1CCN(c2ncccn2)CC1)n1cncn1 (centres undefined) | 10%
27 | Cc1nn(C)c2cn(C(C)C(=O)NCc3ccccn3)nc12 (centres undefined) | 55.7%
28 | CC(C)Cc1cc(C(=O)NCCN2CCCS2(=O)=O)[nH]n1 | -36.385%
29 | COc1ccc(F)cc1CSCC(=O)N(C)CCC#N | 13.6%
30 | COc1ccccc1-n1c(O)cc(C)c(C#N)c1=O | 39.1%
31 | COc1ccc(CNC2CCCN(Cc3noc(C)n3)C2)cc1F (centres undefined) | 40.3%
32 | CC(C)c1cc(N(C)Cc2cc(C3CC3)on2)n2nccc2n1 | 32.5%
33 | O=c1c2ccc(Cl)cc2ncn1CCCN1CCCCC1CO (centres undefined) | 22.9%
34 | CCN(CC)C(=O)c1ccc(CNc2ncc(C#N)cc2Cl)cc1 | -22.8%
35 | CCCc1nnc(SCc2cc(=O)n3c4c(sc3n2)CCCC4)[nH]1 | -4.35%
36 | COc1ccc(-c2cnc(N(C)C)nc2C2CNCCO2)cc1 (centres undefined) | 21.7%
37 | COc1cnc(N2CC(N3CCOCC3)C2)nc1-c1ccnn1C | 41%
38 | Cc1cccc(N2CC3(CCN(c4nncs4)C3)CC2=O)c1 (centres undefined) | 14.5%
39 | COc1ncc(CN2C[C@@H]3CC[C@@](O)(c4ccc(C)cn4)[C@@H]3C2)cn1 | 41.2%
40 | COc1ccc(CN2CCCn3cnc(COCC4CC4)c3C2)cc1 | 42.6%
41 | CCc1noc(C(C)N2CCCN(Cc3noc(C4CC4)n3)CC2)n1 (centres undefined) | 15.7%
42 | Cn1cc(CCNC(=O)NC2CCN(Cc3ccccn3)CC2)cn1 | 16.8%
43 | CN(C)Cc1cnn(-c2ccccc2C(=O)N(C)Cc2ccccc2)c1 | -52.6%
44 | OCCC1CN(c2nc(-c3ccncc3)nc3c2CCNCC3)CCO1 (centres undefined) | 11.8%
45 | NC(=O)C1CCCN(C(=O)c2ccn(-c3ccc(F)cc3)n2)C1 (centres undefined) | 0.914%
46 | CN(Cc1cc(C(C)(C)C)n[nH]1)Cc1c[nH]nc1-c1ccc(F)cc1 | 47.6%

Row | Compound | INHIBITION
47 | c1cncc(COCc2nnc3n2CCN(Cc2ccco2)C3)c1 | 53.4%
48 | O=C(NCC1CCCO1)c1cc(-c2cccnc2)c2cnccc2n1 (centres undefined) | 31.3%
49 | COc1cccc(NC(=O)CCCc2nc(C(C)C)no2)c1 | 26.5%
50 | CCc1[nH]ncc1C(=O)N1CCCN(Cc2nccn2C(C)C)CC1 | -33.8%
51 | CC(NCC(=O)N(C)C1CC1)c1ccc(S(C)(=O)=O)c(F)c1 (centres undefined) | 34.7%
52 | CN(C)c1ncc2c(O)nc(C3CCNCC3)cc2n1 | -9.51%
53 | O=C(CN1C(=O)CCNC1=O)N1CCOC(c2ccc(Cl)c(Cl)c2)C1 (centres undefined) | -52.2%
54 | COc1cccc(CCC2CCCN(C(=O)c3ccccn3)C2)c1 (centres undefined) | 43.7%
55 | CC(=O)N1CCCC(c2nc(-c3ccccc3)c[nH]2)C1 (centres undefined) | 16.6%
56 | Cc1occc1C(=O)N1C[C@@H]2OCCN(C(C)C)[C@@H]2C1 | 15.9%
57 | Cc1nn(C)c(C)c1CN(Cc1cccn1-c1ncccn1)C(C)C | -30.5%
58 | c1csc(CN2CCC3(CC2)CCN(CC2CCOCC2)C3)n1 | -8.85%
59 | CCNC(=O)CCc1c(C)nc2cc(O)nn2c1C | 55.9%
60 | CC(C)c1nnc2n1CCN(C(=O)CN(C)Cc1ccccc1)C2 | 12.7%
61 | CC(C)(Oc1ccc(C(N)=O)cc1)C(=O)N(CCC#N)C1CC1 | 23.3%
62 | Cc1noc(C)c1CN1C(=O)[C@@H]2CC[C@H]1CN(Cc1ccc(Cl)cc1)C2 | -48.1%
63 | COCC(O)CN1CCC(=O)N(CC2CC2)Cc2ccccc21 (centres undefined) | 21.5%
64 | Cc1cccnc1NC(=O)c1ccc(-n2ncc(C#N)c2N)cc1 | 25.6%
65 | Cc1ccccc1N1CCN(C(=O)c2cscn2)C(C)C1 (centres undefined) | 10.3%
66 | CC(C)(NCC(=O)NC(=O)NC1CC1)c1ccc2c(c1)OCO2 | 43.3%
67 | CNCC1CCC(c2cc(CN(C)S(=O)(=O)N(C)C)n(C)n2)CC1 (centres undefined) | 44.3%
68 | O=C(Nc1ccccc1)[C@H]1C[C@H]2CN(S(=O)(=O)c3ccccc3)C[C@@H]1O2 | 5.96%
69 | Cn1nc(N2CCCC(C(=O)Nc3nccs3)C2)ccc1=O (centres undefined) | 21.5%

Row | Compound | INHIBITION
70 | O=C(c1ccc(C2CCCO2)s1)N1CCN(c2ccccc2F)CC1 (centres undefined) | 80.1%
71 | Cc1nn(C)c(C)c1C(=O)NN1CCOCC1 | 62.3%
72 | CC(C)C(NC(=O)NCC1CC1)c1nnc2n1CCC2 (centres undefined) | 43.4%
73 | CC1CCN(c2nc3cn(C4CCS(=O)(=O)C4)c(=O)c-3c[nH]2)CC1 (centres undefined) | -16.3%
74 | CSCc1ccc(N2CCC(C(O)Cc3ccccc3)CC2)nc1 (centres undefined) | 74.3%
75 | Cc1nn(C)c(Cl)c1C1CCCN1C(=O)c1ccnc(N(C)C)c1 (centres undefined) | -65.3%
76 | COc1ccc(C2(NC(=O)C3CC(=O)N(C)C3)CCCC2)cc1 (centres undefined) | 26%
77 | COCCN1C[C@H]2CCC[C@@H](CNc3ncccn3)[C@H]2C1 | 77.4%
78 | O=S(=O)(Cc1c(F)cccc1Cl)Cc1nnnn1C1CC1 | 25.8%
79 | COc1ccccc1C(NCc1ccc(SC)cc1)c1nccn1C (centres undefined) | 29.06%
80 | Cc1noc(C)c1CN1CC[C@H](OCC2CC2)[C@@H](Cc2ccccc2)C1 | 53.2%
81 | CC(=O)NCC1CCC2(CCN(c3ncc(C)cn3)CC2)O1 (centres undefined) | -4.21%
82 | COCCNC(=O)c1cc(S(=O)(=O)N2CCCCC2)cs1 | -4.86%
83 | CCc1ncnc2c1CCN(Cc1ccc3c(c1)OCO3)CC2 | -6.39%
84 | COc1ccc(C(N)=O)cc1NCc1ncc(C(C)(C)C)o1 | 15.7%
85 | COc1ccc(-n2ccc(C(=O)NCCN3CCCCCC3)n2)cc1 | 51.1%
86 | COCc1ccc(C(=O)N2CCN(CC(C)O)CC2)cc1 (centres undefined) | -7.81%
87 | COCCN1CC[C@]2(CN(C(=O)c3ccc[nH]3)C[C@H]2C)C1=O | 61.3%
88 | Cc1c(CN2CCCC(O)C2)[nH]c2ccc(F)cc12 (centres undefined) | 16.5%
89 | Cc1cc(-c2nn(C)c(Cl)c2CN2CC[C@H](CO)[C@@H](O)C2)no1 | 36.7%
90 | NC(=O)C1CCCN(C(=O)c2cnc3c(cnn3C3CCCC3)c2)C1 (centres undefined) | 56.6%
91 | CC(C(=O)NC(N)=O)N1CCN(c2ccc(C#N)cc2F)CC1 (centres undefined) | -45%
92 | Cc1noc(C)c1CN1CCC(c2nc3cc(Cl)ccc3o2)CC1 | 72.3%

Row | Compound | INHIBITION
93 | COc1ccc(CCNC(=O)C2CCC(Cn3cnnn3)CC2)cc1 (centres undefined) | 22.9%
94 | O=C(CCc1ccccc1)N1CCCC(c2n[nH]c3nccnc23)C1 (centres undefined) | 32.8%
95 | CC(=O)N1CC2(CCCC2)c2ccccc21 | 7.21%
96 | CNc1ncccc1C(=O)N1CCN(Cc2ccc(C)cc2)C(=O)C1C (centres undefined) | -11.5%
97 | Cc1nnc(NCC2(c3ccccc3)CC2)c(C#N)c1C | 9.48%
98 | O=c1ccncn1Cc1csc(C2CC2)n1 | 57.5%
99 | Cc1cc(CNC(=O)NCCCC(=O)N2CCc3ccccc32)no1 | 45.4%
100 | CNC(=O)CCc1cc(C2CCN(c3cnccn3)CC2)nc(C)n1 | 15.85%
101 | C[C@@H](NC(=O)c1cccnc1)c1onc(-c2ccccc2)c1C(=O)O | 7.5%
102 | Cc1ccccc1-c1noc(CN2CCOC(Cn3cccn3)C2)n1 (centres undefined) | 23.95%
103 | CCn1cc(CN2CCN(Cc3cccc(OC)c3)C(=O)C2)cc1C#N | 56.3%
104 | Cc1ccc(CNS(=O)(=O)CCCC#N)cc1F | 58.1%
105 | CN1CCC(Cc2noc(-c3cccc4c3OCC4)n2)CC1 | 34.5%
106 | Cc1cnc(CCN(C)C(=O)c2cccc(N(C)C)c2)s1 | 33.7%
107 | CCN1CCC(NC(=O)N(C)Cc2csc3ccccc23)CC1 | 27.6%
108 | Cc1ncsc1CN1CCN(C2CCOCC2)CC(C(N)=O)C1 (centres undefined) | 25.6%
109 | Cc1occc1CNC(=O)C1CCN(C(=O)OC(C)(C)C)C1 (centres undefined) | -2.27%
110 | CS(=O)(=O)N1CCn2c(C(=O)N3CCOCC3)cnc2C1 | 52.6%
111 | COc1ccc(Oc2nccnc2C2CCN(C(C)=O)CC2)cc1 | 58.1%
112 | O=C1NCCCC12CCN(Cc1ccc(-c3ccccc3)s1)C2 (centres undefined) | 21.2%
113 | CCCNC(=O)CCNC1CSCCc2ccccc21 (centres undefined) | 76.9%
114 | CN(Cc1cnn(C)c1)C(=O)c1ccc(Cl)c(N2CCNC2=O)c1 | 18.4%
